D1 agonist: Allosteric Agonists of the Human D1 Dopamine Receptor: qHTS | HEK293 T-REx D1 cells, calcium flux, agonist mode | activation, % at 2 µM | actives 1% (n = 360,000); in the data active means activation above about 30%; further: 0% is about no effect
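Inducible HEK293 T-REx D1 cells, force-coupled to calcium signalling, were plated at 4000 cells/well with tetracycline and held overnight at 30 C. After no-wash calcium dye loading, compound-evoked calcium rise over 180 s flagged agonists.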
DRD3 agonist: qHTS of D3 Dopamine Receptor Agonist: qHTS; D(3) dopamine receptor (Homo sapiens), P35462; actives 0.58% (n = 410,000); max activation, %; AID 652048, 2013; D3R DiscoveRx beta-arrestin cells, luminescence, 90 min; in the data active means max activation above about 30%; further: 0% is about no effect
Target sequence (P35462 whole entry, looked up): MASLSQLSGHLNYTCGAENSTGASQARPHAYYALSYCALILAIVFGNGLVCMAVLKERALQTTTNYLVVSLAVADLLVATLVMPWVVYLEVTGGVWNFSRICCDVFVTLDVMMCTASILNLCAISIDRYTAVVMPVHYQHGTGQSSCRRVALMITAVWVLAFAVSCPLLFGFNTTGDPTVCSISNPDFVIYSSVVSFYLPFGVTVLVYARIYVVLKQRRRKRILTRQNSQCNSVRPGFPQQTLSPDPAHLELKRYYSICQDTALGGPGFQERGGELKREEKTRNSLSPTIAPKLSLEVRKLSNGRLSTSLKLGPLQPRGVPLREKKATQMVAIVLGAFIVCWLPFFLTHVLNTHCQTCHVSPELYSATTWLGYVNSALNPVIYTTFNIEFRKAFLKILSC
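Cells at 1500/well, incubated overnight, then treated with pinned compounds (dopamine as control) for 90 min at 37 degrees C. DiscoveRx reagent added for 30 - 60 minutes at room temperature; luminescence read.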
DRD3 antagonist: qHTS of D3 Dopamine Receptor Antagonist: qHTS; AID 652054, 2013; D(3) dopamine receptor (Homo sapiens), P35462; max response, negative = inhibition, %; actives 2.5% (n = 360,000); D3R cells, DiscoveRx beta-arrestin luminescence, antagonist mode; active compounds read low; in the data active means max response below about -50%; further: on the % scale 0 is the no-effect control and ±100 the full control effect
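Cells plated overnight at 1500 cells/well, then exposed to library compounds with dopamine controls for 90 minutes at 37 degrees C. DiscoveRx reagent added for 30–60 minutes at room temperature; luminescence read, quantitative HTS format.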
D1 potentiator: Potentiators of Human D1 Dopamine Receptor: qHTS; D(1A) dopamine receptor (Homo sapiens), P21728; HEK293 TREx D1 cells, calcium flux, dopamine EC20 potentiation; potentiation, % at 10 µM; actives 0.036% (n = 360,000); AID 504651, 2011; in the data active means potentiation above about 30%; further: 0% is about no effect
D1 antag: Antagonist of Human D 1 Dopamine Receptor: qHTS | AID 504652, 2011 | actives 3.2% (n = 360,000) | HEK293 TREx D1 cells, calcium flux, dopamine EC80; active compounds read low | D(1A) dopamine receptor (Homo sapiens), P21728 | activity change, negative = inhibition, % at 10 µM; in the data active means activity change below about -30%; further: on the % scale 0 is the no-effect control and ±100 the full control effect
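After overnight tetracycline induction at 30 C, force-coupled D1 HEK293 cells took up a no-wash calcium dye at room temperature. Compounds were added and monitored 180 s, and the response to EC80 dopamine was then recorded.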
Starred values were filed as active, the others as inactive; ! = not confirmed by another sample. This is a sample that favours compounds with a hit; in the whole collection about 6.1% have one here.

For O=S(=O)(c1ccc(NC(=S)N/N=C/c2ccc(Oc3ccccc3)cc2)cc1)N1CCOCC1 the results were D1 agonist 1, DRD3 agonist -5, DRD3 antagonist inconclusive, D1 potentiator -3 and D1 antag -11.
Cc1ccnc(Nc2ccc(CCO)cc2)n1 was read as DRD3 agonist 4 and DRD3 antagonist 12.
Screening O=[N+]([O-])c1ccc(O)c(/C=N/Nc2ccc(Cl)nn2)c1 returned D1 agonist 6, DRD3 agonist -31, DRD3 antagonist -84*, D1 potentiator 0 and D1 antag -9.
`Cc1cccc(-c2nc3scc(CCNS(=O)(=O)c4ccc(F)cc4C)n3n2)c1` gave D1 agonist 11, DRD3 agonist -14 and D1 potentiator -3.
`COc1ccccc1CNCC(O)Cn1c2ccccc2c2ccccc21` (stereo not given) gave D1 agonist 90*, DRD3 agonist 1, DRD3 antagonist 17, D1 potentiator -5 and D1 antag -10.
`O=C(Oc1cccc(NC(=O)c2ccco2)c1)c1cccc(S(=O)(=O)N2CCCCC2)c1` gave D1 agonist 11, DRD3 agonist -2, DRD3 antagonist 1, D1 potentiator -3 and D1 antag -9.
`CCCN(CCC)c1ccc(/C=C/c2ccc3cc(OCC)ccc3n2)cc1` gave D1 agonist 33*, DRD3 agonist 0, DRD3 antagonist 12, D1 potentiator -3 and D1 antag -19.
Screening COc1cc(Cl)c(C)cc1NS(=O)(=O)c1c(C)nc2sccn2c1=O returned D1 agonist 2, DRD3 agonist 8, D1 potentiator -2 and D1 antag -44*.
`Cn1c(=O)n(CC(=O)NCC2CCCO2)c(=O)c2c3c(sc21)COC(C)(C)C3` (stereo not given) gave D1 agonist 1, DRD3 agonist 0, DRD3 antagonist -1, D1 potentiator -1 and D1 antag -30*.
COc1ccccc1Nc1c2c(nc3ccccc13)CCC2 was read as D1 agonist 6, DRD3 agonist -3, DRD3 antagonist 0, D1 potentiator -19 and D1 antag -38*.
CCN1CCC(N(Cc2ccc3c(c2)OCO3)C(=O)Nc2ccccc2OC)CC1 was read as D1 agonist 2, DRD3 agonist -9, D1 potentiator 1 and D1 antag 0.
COc1cc(NC(=O)C2CCN(c3nnc(C)c4c(C)n(-c5ccccc5)nc34)CC2)cc(OC)c1 was read as D1 agonist 2, DRD3 agonist -3, D1 potentiator -2 and D1 antag -40*.
Screening COc1ccc(N2CCN(C(=O)c3c(C)oc4ncn(CC(C)C)c(=O)c34)CC2)cc1 returned D1 agonist 2, DRD3 agonist 1, D1 potentiator -3 and D1 antag 4.
`COc1ccc(CNS(=O)(=O)c2ccc(F)c(C(=O)Nc3ccccc3OC)c2)cc1` gave D1 agonist 3, DRD3 agonist -1, DRD3 antagonist 3, D1 potentiator -7 and D1 antag -37*.
For O=c1c2ccc([N+](=O)[O-])cc2ncn1CCOc1cccc(Br)c1 the results were D1 agonist 2, DRD3 agonist 32*, DRD3 antagonist 65, D1 potentiator -12 and D1 antag -21.
`COc1ccc(NC(=O)CN2CCN(C(=O)C3CCCO3)CC2)c(OC)c1` (stereo not given) gave D1 agonist 50*, DRD3 agonist 2, DRD3 antagonist 14, D1 potentiator 3 and D1 antag 4.
Screening Cc1ccc(N(C)S(=O)(=O)c2ccc3[nH]c(=O)ccc3c2)cc1 returned D1 agonist 2, DRD3 agonist -3, D1 potentiator -1 and D1 antag -14.
COc1ccccc1CNC(=O)CCc1c(C)c2ccc(OC)c(C)c2oc1=O was read as D1 agonist 1, DRD3 agonist -9, D1 potentiator 4 and D1 antag -24.
Screening C/C(=N\NC(=O)c1ccc(Cl)cc1)c1cccc(NC(=O)c2cccnc2)c1 returned D1 agonist 2, DRD3 agonist -2, DRD3 antagonist -5, D1 potentiator -3 and D1 antag -19.
Screening O=C(c1cc2ccccc2cc1OCC(O)CN1CCCCC1)N1CCCCC1 (stereo not given) returned D1 agonist 0, DRD3 agonist -17, DRD3 antagonist -85*, D1 potentiator -2 and D1 antag -10.
For CCCCc1ccc(NC(=S)NCc2cccc(OC)c2)cc1 the results were D1 agonist 5, DRD3 agonist -2, DRD3 antagonist 14, D1 potentiator -9 and D1 antag -8.
For Cc1nc(Cl)sc1C(=O)Nc1ccc(Cl)cc1 the results were D1 agonist 2, DRD3 agonist -2, DRD3 antagonist 9, D1 potentiator -4 and D1 antag 0.
Screening Cc1ccc(CS/C(Nc2ccccc2C)=C(\C#N)C(=O)NCc2ccco2)c(C)c1 returned D1 agonist 30*, DRD3 agonist -5, DRD3 antagonist -17, D1 potentiator -4 and D1 antag -24.
Screening Cc1c(Cl)cccc1NC(=O)Cn1c(=O)n(Cc2ccco2)c(=O)c2sc3ccccc3c21 returned D1 agonist 7, DRD3 agonist -8, D1 potentiator -1 and D1 antag 2.
Screening Cc1ccc(S(=O)(=O)Cn2nnnc2C(C)N2CCN(C(=O)c3ccco3)CC2)cc1 (stereo not given) returned D1 agonist 2, DRD3 agonist 0, DRD3 antagonist 9, D1 potentiator -3 and D1 antag -10.
For COc1cc(/C=C(/C#N)c2nc3ccccc3c(=O)[nH]2)ccc1O the results were D1 agonist 34*, DRD3 agonist 7, DRD3 antagonist 11, D1 potentiator -1 and D1 antag 0.
Screening Cc1ccc(Cl)cc1NC(=O)C1C2CCC(O2)C1C(=O)O (stereo not given) returned D1 agonist -1, DRD3 agonist -3, DRD3 antagonist -25, D1 potentiator -1 and D1 antag -35*.
CC(C)NC(=O)C1CC(=O)N(CCc2ccc(F)cc2)C1 (stereo not given) was read as DRD3 agonist -3 and DRD3 antagonist -13.
Screening CN(C(=O)CN1C(=O)NC2(CCc3ccccc32)C1=O)C1CCS(=O)(=O)C1 (stereo not given) returned D1 agonist -2, DRD3 agonist -2, DRD3 antagonist 17, D1 potentiator 0 and D1 antag -31*.
CCN(Cc1ccncc1)Cc1cn[nH]c1-c1cc(OC)c(OC)c(OC)c1 was read as D1 agonist 1, DRD3 agonist -6, DRD3 antagonist 0, D1 potentiator 2 and D1 antag 23.

Assay outcomes (PubChem BioAssay)
